What all share (experiment): NCI-60 one-dose screen, 48 h (100 = growth as untreated, 0 = no growth, -100 = all killed)
Common to all, as to settings: 10 µM unless noted

In experiment [1] the test system is DU-145 prostate.
The subject of experiment [2] is K-562 leukemia.
The test system of experiment [3] is MALME-3M melanoma.
Experiment [4] relates to MDA-MB-231 breast.
The subject of experiment [5] is RXF 393 renal.
Experiment [6] concerns SF-268 CNS.
Experiment [7] concerns SF-295 CNS.
Experiment [8] relates to SF-539 CNS.
For experiment [9], the system named is UACC-257 melanoma.
For experiment [10], the system named is M14 melanoma.

The text below walks through data of PubChem BioAssay (NCI).

Compounds without any hit were thinned out: in the full panel of roughly 83,000, 20% have a hit.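 Values shown are percent growth following 48 h exposure of cells in 96-well plates to a single concentration of compound; below 10 was considered active.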 Unmarked numbers belong to inactive results. Active and inactive are the calls of the source.

Turning to `COc1ccc(C2CC(c3cc(OC)c(OC)c(OC)c3)=NN2c2ccc(S(N)(=O)=O)cc2)cc1` (centres undefined), the growth in experiment [1] is 85.7%; in experiment [2], 33.1%; in experiment [3], 101%; in experiment [4], 51.3%; in experiment [5], 79.3%; in experiment [6] it was 72.9%. Moreover, the growth in [7] is 55.2%; in experiment [8] it was 77.8%; in experiment [9], 73.7%; in experiment [10], 64.6%.

Regarding `COc1ccc(-c2nc3sc(C)nn3c2-c2nc3cc(C)c(C)cc3[nH]2)cc1`, the growth is 101% in experiment [1]; 97.2% in experiment [2]; 88.3% in experiment [3]; 99.6% in [4]; 99.5% in experiment [5]; 101% in experiment [6]. The growth in [8] was 95%; in experiment [9], 100%; in experiment [10], 103%.

Consider `COc1cc2nc(SCc3cc(OC)c(OC)c(OC)c3)n(-c3ccccc3OC)c(=O)c2cc1OC`, for which the growth in experiment [1] is 81.8%; in experiment [2], 27.3%; in experiment [3] it was 63%; in experiment [4] it was 77.5%; in experiment [5], 78.1%; in experiment [6] it was 69.9%. For the same compound, the growth is 73.8% in experiment [7], 89.9% in experiment [8] and 77.1% in experiment [10].

With `Cc1ccc2nc(NC(=O)CSC(=S)N3CCN(C)CC3)sc2c1`, the growth in experiment [1] was 122%; in [2], 106%; in experiment [3], 108%; in experiment [4] it was 110%; in experiment [5], 105%; in [6], 112%. For the same compound, the results for the growth in experiment [8], in [9] and in experiment [10] were 100%, 89.8% and 107%, respectively.

With `O=C(NCc1ccco1)C1CCN(S(=O)(=O)c2ccc(Cl)cc2)CC1`, the growth in [1] was -18.5% (active); in experiment [2], 13.9%; in experiment [3], 54.6%; in [4], 68.9%; in experiment [5], 85.1%; in experiment [6], 37.1%. Moreover, the growth in [8] is 80.9%; in experiment [9], 86.5%; in [10] it was 72.4%.

For `CC(C)(C)[Si](C)(C)OC1[C@@H](COC(N)=O)O[C@@H](n2cnc3c(N)ncnc32)[C@H]1O[Si](C)(C)C(C)(C)C` (some centres undefined), the growth is 75.1% in [1]; 7.16% (active) in [2]; 111% in [3]; 100% in experiment [4]; 106% in experiment [5]; 79.8% in experiment [6]. The growth is 118% in [7], 97.4% in experiment [8] and 98.8% in [10].

In the case of `CC1=CN2C(=NC3=C(CCCC/C3=C\c3ccccc3)C2c2ccccc2)S1` (centres undefined), the growth in experiment [1] is 108%; in experiment [2], 98.2%; in [3] it was 89%; in experiment [4] it was 103%; in experiment [6] it was 96.9%; in [7], 79.1%. For the same compound, the growth is 92.3% in experiment [8] and 107% in [10].

In the case of `Cc1nn2c(-c3nc4ccc(Cl)cc4[nH]3)c(-c3ccc(F)cc3)nc2s1`, the growth in experiment [1] was 104%; in experiment [2], 88.6%; in [3], 128%; in [4], 116%; in experiment [5], 96.6%; in experiment [6], 101%. For the same compound, the growth in experiment [8] was 97.1%; in experiment [9], 92.9%; in [10], 95.4%.

In the case of `Cc1ccc2c(c1)c(Sc1ccc(C(=O)NO)cc1)c1n2CN(C)CC1`, the growth in experiment [1] was 11.7%; in [2] it was 11.5%; in [3], 26.6%; in [4], -32.2% (active); in experiment [5] it was 33%; in experiment [6], 1.67% (active). For the same compound, the growth in experiment [7] was 11.8%; in experiment [8], -35.1% (active); in experiment [10], 26%.

`CC(=O)Nc1ccc(Sc2ccc([N+](=O)[O-])o2)cc1`: the growth in experiment [1] was 34.7%; in [2], 17.6%; in experiment [3], -16.5% (active); in experiment [4], 58.6%; in experiment [5], -57.1% (active); in experiment [6] it was 54.5%. In addition, the growth in [8] was 15.3%; in experiment [9], -43.4% (active); in [10], 12.3%.

Take `FC(F)(F)c1cc(CNc2ncc(Br)c(Cl)n2)cc(C(F)(F)F)c1`: the growth is 107% in experiment [1]; 89.1% in experiment [2]; 75.8% in [3]; 121% in experiment [4]; 86% in experiment [5]; 102% in [6]. The growth was 97% in experiment [8], 96.4% in experiment [9] and 98.1% in experiment [10].

As for `CN([N-]C(=O)CC(=O)[N-]N(C)C(=S)c1ccccc1)C(=S)c1ccccc1.[Cu+2]`, the growth in experiment [1] was -74.1% (active); in experiment [2], -29.7% (active); in [3] it was -90.3% (active); in experiment [4], -89.5% (active); in experiment [5] it was -91.8% (active); in [6], -67.3% (active). The growth was -69.3% (active) in experiment [8], -92.9% (active) in experiment [9] and -58.2% (active) in [10].

As to `O=C(Nc1nc2ccccc2[nH]1)C(=O)Nc1nc2ccccc2[nH]1`, the growth in experiment [1] is 114%; in experiment [2], 94.1%; in experiment [3] it was 91.4%; in [4], 91%; in [5], 102%; in [6], 102%. The growth is 95.8% in experiment [8], 101% in experiment [9] and 98.8% in [10].

Turning to `Cc1cc(=O)[nH]n1-c1cc(Cl)ccc1N`, the growth in experiment [1] is 132%; in [2], 99.4%; in experiment [3], 108%; in experiment [4], 124%; in [5], 107%; in experiment [6], 116%. The values for the growth in experiment [8], in [9] and in [10] were 102%, 89.8% and 99.8%, respectively.

Consider `N#Cc1ccc(C(F)(F)F)nc1N1CCC(C(=O)Nc2ccc(Cl)cc2)CC1`, for which the growth in [1] was 86.6%; in [2], 49.3%; in experiment [3] it was 94.2%; in [4], 95.7%; in experiment [6] it was 89%; in experiment [7], 65.5%. Besides, the growth in experiment [8] was 100%; in experiment [10], 75.2%.
